Data reported in PubChem BioAssay AID651599 (National Center for Advancing Translational Sciences (NCATS), 2012).
Records with an inconclusive call do not appear. The source made the active and inactive calls. Calls follow the shape of the dose curve; as a rule, active = well fitted inhibition curve with a large enough effect; inconclusive = small, poorly fitted or top-dose-only effect; inactive = no such curve, though single readings can be large or run the other way.

These compounds were tested against Tumor susceptibility gene 101 protein (Homo sapiens) (UniProt Q99816) (assay: qHTS Assay for Iinhibitors of HIV-1 Budding by Blocking the Interaction of PTAP/TSG101: Hit Validation in TR assay). Settings: Tsg101 binding domain + Texas Red-labeled PTAP peptide, fluorescence polarization, 20 min; series mostly up to 57.5 µM; activity change, negative = inhibition: at the top concentration.
Sequence of Tumor susceptibility gene 101 protein (Homo sapiens) (Q99816 whole entry, looked up, the tested form may be a part): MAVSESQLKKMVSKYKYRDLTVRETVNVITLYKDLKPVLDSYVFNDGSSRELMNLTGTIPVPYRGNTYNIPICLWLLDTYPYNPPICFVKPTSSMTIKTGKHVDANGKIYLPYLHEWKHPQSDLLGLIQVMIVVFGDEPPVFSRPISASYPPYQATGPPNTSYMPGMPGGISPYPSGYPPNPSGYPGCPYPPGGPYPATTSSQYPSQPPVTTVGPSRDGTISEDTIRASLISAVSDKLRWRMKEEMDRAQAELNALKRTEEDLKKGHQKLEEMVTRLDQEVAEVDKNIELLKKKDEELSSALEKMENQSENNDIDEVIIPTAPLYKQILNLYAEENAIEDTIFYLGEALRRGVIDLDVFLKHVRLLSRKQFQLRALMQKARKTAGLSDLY
Summary of the method: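 Fluorescence polarization: Tsg101 binding domain (10 uM final) with Texas Red-labelled PTAP peptide (50 nM final) in HEPES pH 7.5, 0.15 M NaCl, Tween 20, EDTA, TCEP; 20 min binding at room temperature after compound addition.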
% is scaled to controls: 0 for no effect and ±100 for the full control effect.

Activity change, negative = inhibition, inactive:
O=c1c(/C=C(\O)c2ccccc2)nc2ccccc2n1-c1ccccc1 10.3%
CC1=CC(=C(C#N)c2nc3ccccc3s2)C=C(C)N1c1ccc(F)cc1F 24.7%
CC1=CC(=C(C#N)c2nc3ccccc3s2)C=C(C)N1Cc1ccco1 25.6%
Cn1cc(/C=C2\SC(=S)N(NC(=O)c3ccccc3)C2=O)c2ccccc21 22.4%
COc1ccc(/C=c2\s/c(=C/C(=O)c3ccc(C)cc3)[nH]c2=O)c(OC)c1 27.8%
Nc1ccc2c(c1)C/C(=C/c1ccco1)C2=O -14.1%
COc1ccccc1NC(=O)c1sc2nc(Cc3ccccc3)cc(C(F)(F)F)c2c1N 44.1%
CC1CC(C)CN(C(=O)c2ccc3c(c2NCCO)C(=O)c2ccccc2C3=O)C1 (stereo unspecified) -24.3%
O=C(NCc1cccc(F)c1)c1cccc2c1C(=O)c1ccc(N3CCCC3)cc1S2(=O)=O 33.2%
N=c1c(S(=O)(=O)c2ccc(Br)cc2)cc2c(=O)n3ccccc3nc2n1Cc1ccccc1 -0.502%
O=C1c2cccc3c(O)ccc(c23)C(=O)N1Cc1ccco1 -0.957%
CC(C)(C)OC(=O)NC(Cc1ccccc1)C(=O)N1CCC(C(=O)NCC(=O)Nc2ccc(F)cc2)CC1 (stereo unspecified) 14.3%
COc1ccc(/C(O)=C/c2nc3ccccc3n(-c3ccccc3)c2=O)cc1 -4.86%
Cc1cc(C)n2nc3nc4c(cc3c2n1)CCCC4 -6.13%
O=C1c2ccccc2S(=O)(=O)c2cc(N3CCN(C(=O)c4ccccc4)CC3)ccc21 5.28%
N#Cc1cccc(NC(=O)CSc2ccc3c4c(cccc24)C(=O)c2ccccc2-3)c1 -29.4%
